Test results as given in ChEMBL document CHEMBL1201862, “PubChem BioAssay data set” (2004).
Hit rate of the full screen: of about 55,000 sequences, about 5,800 (11%) were called active. This is one part of a sample in which actives are shown more often than they occur. No stated cut-off is given here; in the data, active = GI50 up to about 1.1 µM and inactive = higher. Potency and affinity values are given separately.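 The compound was tested at five concentrations on cells cultured in 96-well plates, with a 48-hour exposure period. GI50: concentration for 50% inhibition of growth.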

Each substance was assayed on CCRF-CEM (assay: NCI tumour cell line growth inhibition, 48 h).

Substance | GI50
[Bis(aminomethyl)diethylsilane]tetrachloroplatinum(IV), CHEMBL2146203 | 283 nM
[Bis(aminomethyl)pentamethylenesilane]dichloropaltinum(II), CHEMBL2146202 | 202 nM
[Bis(aminomethyl)dimethylsilane]dichloroplatinum (II), CHEMBL2146201 | 3660 nM
mu-(1,7-nanodiamine-N,N')bis-(cis-aminedichloroplatimum (II)), CHEMBL2146215 | 925 nM
[Bis(aminomethyl)tetramethylenesilane]dichloropaltinum(II), CHEMBL2146205 | 1560 nM
[Bis(aminomethyl)pentamethylenesilane]tetrachloropaltinum(IV), CHEMBL2146204 | 95.3 nM
ACRIFLAVINE HYDROCHLORIDE, CHEMBL5219995 | 233 nM
CISPLATIN, CHEMBL11359 | 1120 nM
[Bis(aminomethyl)tetramethylenesilane]tetrachloropaltinum(IV), CHEMBL2146189 | 246 nM
[Bis(aminomethyl)ethylmethylsilane]tetrachloroplatinum(IV), CHEMBL2146192 | 381 nM
[Bis(aminomethyl)dimethylsilane]tetrachloroplatinum(IV), CHEMBL2146190 | 805 nM
cis-Bis[[(trimethylsilyl)methyl]amino]tetrachloroplatinum(IV), CHEMBL2146191 | 1230 nM
